# Laboratory results as given in PubChem BioAssay AID455 (Sanford-Burnham Center for Chemical Genomics, 2006).
# Screen size: about 10,000 compounds; about 20 (0.2%) were called active.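 How the source made its calls: active means a compound raising TNF-alpha-driven VCAM-1 surface staining, with its hit status upheld on visual or statistical review; inactive means the rest, including hits rejected on review.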 The entries come from a sample that favours actives as a whole.
# Assay: boosters of cytokine-driven VCAM-1 levels – cell-based, plate reader, pooled HUVEC, TNFa stimulus (AID 455);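 on augmentation: 0% = TNFa plus DMSO wells and 100% = a visually confirmed top hit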
# Settings: HUVEC TNFa-induced VCAM-1 immunofluorescence; stronger effect = higher value, 100% set by best visually verified hit,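 tested at 5 µM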
row,SMILES,augmentation
1,COc1ccccc1C1/C(=C(\O)c2c(C)nc3c(C)cccn23)C(=O)C(=O)N1CCCN(C)C (configuration not stated),inactive
2,Cc1ccc(S(=O)(=O)N2CCC(C(=O)NCCN3CCCCCC3)CC2)cc1,inactive
3,CN(C)c1ccc(CNn2cnnc2)cc1,inactive
4,CCC(=O)N1CCc2cc(S(=O)(=O)CCC(=O)Nc3ccc(C)c(F)c3)ccc21,inactive
5,CCOc1cc(N2CCOCC2)c(OCC)cc1NC(=O)CSc1cccc[n+]1[O-],inactive
6,S=C(c1ccc(N2CCOCC2)cc1)N1CCCCC1,inactive
7,COc1cc2c(cc1OC)-c1cc(OCc3cccnc3)nc(=O)n1CC2,inactive
8,Oc1cccc(C=NCc2ccccc2)c1O,61.8% (active)
9,COc1ccc(S(=O)(=O)Nc2ccc(F)c(Cl)c2)cc1OC,70.4% (active)
10,COc1ccccc1C1CC(c2ccc(C)cc2)Nc2ncnn21 (configuration not stated),inactive
11,Cc1ccc2cc3cc(C(=O)NCCN4CCOCC4)oc3nc2c1,inactive
12,Cc1cccc(C(=O)N2CCN(C(=O)c3cccc(C)c3)C(C)C2)c1 (configuration not stated),inactive
13,N#CCCNCC1(c2ccccc2)CCCC1,inactive
14,O=C(Nc1cccc2ncccc12)c1ccc2c(c1)OCCO2,81% (active)
15,Cc1ccc(NC(=O)CSc2nnc(NC(=O)CN3CCOCC3)s2)cc1,inactive
16,Cc1ccc(CN2C(=O)CCC2C(=O)NCC2CCCO2)cc1 (configuration not stated),inactive
17,O=C(NC1CCCCCC1)c1cc(S(=O)(=O)N2CCC3(CC2)OCCO3)ccc1F,inactive
18,O=C1C2CCCN2C(c2ccc(Cl)cc2)N1c1nccs1 (configuration not stated),inactive
19,COc1ccc(S(=O)(=O)NCCCN2CCOCC2)c2ccccc12,inactive
20,CC1=C(C(=O)OC2CCCC2)C(c2ccc(C)o2)C2=C(CC(c3cccs3)CC2=O)N1 (configuration not stated),inactive
21,O=C(CSc1nnnn1-c1ccccc1)Nc1ccc(Cl)cc1,inactive
22,Cc1nnc(NC(=O)CSc2nc3c(c(=O)n2C)SC(C)C3)s1 (configuration not stated),inactive
23,Cc1cccc(CCNC(=O)C2CCCN(S(=O)(=O)c3cnc[nH]3)C2)c1 (configuration not stated),inactive
24,CCCCn1nnc(NC(=O)c2cc3ccccc3o2)n1,inactive

row,SMILES,augmentation
1,CCN1C(=O)c2cccc3c(NC(=O)c4ccc5c(c4)OCCO5)ccc1c23,inactive
2,O=c1c2[nH]c3ccccc3c2ncn1CCCn1ccnc1,inactive
3,Cc1cccc(NC(=O)CC2CCC2)c1,inactive
4,O=C(O)CCC(=O)c1c[nH]c2ccccc12,inactive
5,Cc1c(Cl)cccc1N1C(=O)c2ccccc2C1=O,inactive
6,c1cncc(-c2nc3c4ccccc4nc(N4CCC(N5CCCCC5)CC4)n3n2)c1,inactive
7,O=C(OC1CCOC1=O)c1ccc2ccccc2n1 (configuration not stated),inactive
8,CCN(CC)c1ccc2c(C)c(-c3ccc(N)cc3)c(=O)oc2c1,inactive
9,CCc1nc(N[C@@H](Cc2c[nH]c3ccccc23)C(=O)O)c2oc3ccccc3c2n1,inactive
10,CCOc1ccccc1N1CC(O)=C(c2nc3ccccc3s2)C1=N,inactive
11,CCOC(=O)C1CN(S(=O)(=O)c2ccc(C)cc2)CCN1S(=O)(=O)c1ccc(C)cc1 (configuration not stated),inactive
12,Cc1ccc(Br)cc1S(=O)(=O)N1CCN(c2ccccc2)CC1,inactive
13,CC(=O)c1ccccc1NS(=O)(=O)c1c(C)nn(-c2ccccc2)c1C,inactive
14,O=C(CSc1nnc2ccccn12)NCCN1C(=O)CSC1=O,inactive
15,c1ccc2c3nnc4n(c-3nc2c1)CCCS4,inactive
16,COC(=O)c1ccc(CSc2nc(-c3ccc(OC)cc3)nc3c2c(=O)n(C)c(=O)n3C)o1,inactive
17,COc1cccc(C2C(C(=O)c3cccs3)=C(O)C(=O)N2CCCn2ccnc2)c1OC (configuration not stated),inactive
18,COC(=O)c1ccc2c(c1)C(=O)N(C1CCCCC1)C2=O,inactive
19,COc1cccc(NC(=O)CN2CCN(c3ccccc3F)CC2)c1,inactive
20,COc1ccccc1-c1nc(SCc2ccccn2)n[nH]1,inactive
21,CC(=O)Nc1ccc(N2CCN(Cc3ccccc3F)CC2)cc1,inactive
22,O=C(CCN1C(=O)COc2ccccc21)NCCN1CCN(c2cccc(Cl)c2)CC1,inactive
23,CCOc1ccccc1C(=O)NC(C)c1ccc2c(c1)OCO2 (configuration not stated),inactive
24,Cc1nc2cc(NC(=O)N3c4ccccc4CC3C)ccc2o1 (configuration not stated),inactive

row,SMILES,augmentation
1,CCOC(=O)c1[nH]c(C)c(C(=O)Nc2ccc(Cl)cc2)c1C,inactive
2,CCC(=O)N1CCc2cc(S(=O)(=O)CCC(=O)Nc3c(C)n(C)n(-c4ccccc4)c3=O)ccc21,70.3% (active)
3,COc1cc(NC(=O)CN(c2cc(C)cc(C)c2)S(=O)(=O)c2c(C)noc2C)cc(OC)c1,inactive
4,CSc1nc2c(ccc3ccccc32)o1,inactive
5,COc1ccccc1NC(=O)NC(N)=O,inactive
6,O=C1c2ccccc2C(Nc2ccc3nc(-c4cccnc4)[nH]c3c2)N1Cc1ccco1 (configuration not stated),inactive
7,COC(=O)Cc1c(C)c2ccc(OCC(=O)N3CCOCC3)cc2oc1=O,inactive
8,Cc1cc(C)n(-c2nc3sc4c(c3c3nnc(SCC(N)=O)n23)CC(C)(C)OC4)n1,inactive
9,CCOc1ccc(NC(=O)CSc2nccn2C)cc1,inactive
10,CC1/C(=N/O)C(CN(C)C)C2CC1C2(C)C (configuration not stated),inactive
11,O=C(NCCCn1ccnc1)c1cnn2c1NC(c1ccccc1)CC2C(F)(F)F (configuration not stated),inactive
12,CN(C)c1ccc(/C=C/c2ccncc2)cc1,42.9% (active)
13,CCOc1ccccc1C(=O)Nc1nnc(CC)s1,inactive
14,C=CCSc1n[nH]c(-c2ccc(OC)cc2)n1,inactive
15,CCCCNC(=O)Cn1c(=O)n(C)c2ccccc21,inactive
16,CCCc1[nH]nc2c1C(c1cccc(OC(=O)c3ccco3)c1)C(C#N)=C(N)O2 (configuration not stated),inactive
17,CC(=O)SCCC(=O)Nc1ccccc1,inactive
18,CC(=O)Nc1ccc(Cl)cc1C(=O)O,inactive
19,COc1ccc(CCn2c(-c3ccco3)nc3nc4ccccc4nc32)cc1,inactive
20,CCCC(=O)NCCc1cc2c(C)ccc(C)c2[nH]c1=O,inactive
21,CCN(CC)c1ccc2cc(NC(=O)CCC(=O)O)c(=O)oc2c1,inactive
22,O=c1cc(NCc2ccccc2)nc2n1CCCS2,inactive
23,c1ccc(CN2C3=NCCCN3c3ccccc32)cc1,inactive
24,COC(=O)c1ccc(CNC(=O)CSc2nc3sc(C)c(C)c3c(=O)n2C)o1,inactive
